Among all 96,000 compounds or so, about 19,000 (20%) were called active.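 The calls were made as follows: active = blocking of liver enzyme CYP2C9 beyond about 50% at 5 µM (limit read from the data); inactive = the rest.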 These entries were drawn from the full list.

This assay deals with Cytochrome P450 2C9 (Homo sapiens) (UniProt P11712). The experiment in a line: blockers of cytochrome P450 2C9 activity – biochemical, luminescence, ADME assay, primary screen (AID 777). To be noted: CYP2C9 Supersomes, luciferin-H conversion, at 5 µM, hits give high values.
Chain of Cytochrome P450 2C9 (Homo sapiens) (P11712 whole entry, looked up): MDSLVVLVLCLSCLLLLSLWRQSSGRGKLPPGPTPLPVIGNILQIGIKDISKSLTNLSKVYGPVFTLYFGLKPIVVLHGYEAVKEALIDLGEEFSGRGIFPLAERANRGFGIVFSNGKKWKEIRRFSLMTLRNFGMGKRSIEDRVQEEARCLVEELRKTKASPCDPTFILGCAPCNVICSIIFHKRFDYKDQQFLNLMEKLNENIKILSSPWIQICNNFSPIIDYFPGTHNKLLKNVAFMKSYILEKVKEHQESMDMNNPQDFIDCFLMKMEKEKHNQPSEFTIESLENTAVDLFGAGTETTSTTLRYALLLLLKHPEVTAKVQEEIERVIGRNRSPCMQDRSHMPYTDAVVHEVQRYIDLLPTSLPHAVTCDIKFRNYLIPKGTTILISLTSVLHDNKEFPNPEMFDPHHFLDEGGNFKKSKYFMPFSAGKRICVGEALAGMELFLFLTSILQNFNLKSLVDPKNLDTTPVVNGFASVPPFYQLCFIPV
`O=C(Cc1ccccc1)N/N=C/c1ccc(Cl)cc1Cl`: the inhibition is 23.1% (inactive). To `Cn1c(COc2ccc(Cl)cc2)nc2ccccc2c1=O` belongs 43.9% (inactive); to `Cc1nnc(NC(=O)CSc2nc(C3CCCCC3)nc3ccccc23)s1`, 20.1% (inactive). Next, `CC(O)CN(Cc1ccc(Cl)cc1)CC(C)O` (configuration not stated): -2.8% (inactive); `CSCc1cc(N(C)C)nc(SCc2ccc(Cl)cc2Cl)n1`: 56.7% (active). Next, `CCCC(=O)C1CCN(Cc2ccccc2)CC1`: -8.7% (inactive); `O=C(CSCc1c(F)cccc1Cl)NCC1CCCO1` (configuration not stated): -7.5% (inactive).

With `COC(=O)C(NC(=O)c1ccc(OC)cc1)(Nc1ncc(S(=O)(=O)c2ccc([N+](=O)[O-])cc2)s1)C(F)(F)F` (configuration not stated), the inhibition is 66.3% (active).

On to `COc1ccc(OC)c(-n2cc3c(=O)n(C)c(=O)n(C)c3c2)c1`, for which the inhibition is 78.8% (active).

Take `O=C(N1CCOCC1)N(Cc1ccccc1)c1ccccn1`: the inhibition was 8.5% (inactive). Next, `CC(C)NC(=O)CSc1ccccc1C(=O)NCc1ccc2c(c1)OCO2`: 16.9% (inactive); `O=C1c2ccccc2S(=O)(=O)N1CC(O)Cn1c2ccccc2c2ccccc21` (configuration not stated): 94.4% (active). On to `Cc1cc(NC(=O)CN2CCC(O)(c3cccc(F)c3)CC2)no1`, for which the inhibition is 23.3% (inactive). To `COCCn1c(=S)[nH]c2cc(C(=O)NCCc3ccc(OC)c(OC)c3)ccc2c1=O` belongs 55.7% (active); to `CCOC(=O)c1c(NC(=O)CSc2nnc(Cc3csc(N)n3)n2C)sc(C)c1C`, 30.2% (inactive); to `Cc1nn(-c2cc(Cl)ccc2N)c(=O)c2ccccc12`, 2.2% (inactive). Consider `COc1ccccc1-c1n[nH]c2c1[C@H](C)CC[C@H]2C(C)C`, for which the inhibition is 36.5% (inactive).

For the compound `NC(=O)CCCC1=NS(=O)(=O)c2ccccc2N1`, the inhibition is 4.2% (inactive). With `C=CCn1c(SCC(=O)NCc2ccccc2)nnc1-c1cc(Br)ccc1O`, the inhibition is 97.5% (active). As to `CCOC(=O)CC1C(=O)NCCN1C(=O)COc1ccc(Br)cc1C` (configuration not stated), the inhibition was -12% (inactive). To `O=C(c1ccc2c(c1)N(Cc1ccc(F)cc1)C(=O)CS2)N1CCOCC1` belongs 1.7% (inactive).

Consider `Cc1ccn2cc(-c3nonc3C)cc2c1`, for which the inhibition was 15.3% (inactive).

In the case of `CCn1c(Cc2ccccc2)nnc1SCC(=O)Nc1ccccc1`, the inhibition is 4% (inactive). To `Cc1nnc(SCc2nc3ccccc3nc2C)s1` belongs -5.7% (inactive). To `CCC(=O)Nc1ccc(C(=O)Nc2ccc3c(c2)C(=O)N(CC2CCCO2)C3=O)cc1` (configuration not stated) belongs 18.8% (inactive). Turning to `O=C(NCCc1ccccc1)/C(=C\c1ccc([N+](=O)[O-])cc1)NC(=O)c1ccccc1`, the inhibition is 3.8% (inactive). To `Cn1c(=O)cc(OCCCC(=O)N2CCN(Cc3ccc4c(c3)OCO4)CC2)c2ccccc21` belongs 9.3% (inactive). For the compound `COc1ccccc1C1=Nc2cccc3cccc(c23)N1`, the inhibition was 24% (inactive). To `COc1ccc(OC)c(NC(=O)c2cnn(-c3ccccc3Cl)c2NC(=O)c2ccco2)c1` belongs 24.5% (inactive); to `CCOC(=O)c1sc(NC(=O)CSc2nnc(-c3ccco3)o2)c(C(=O)OCC)c1C`, 78.6% (active). In the case of `COc1ccc(S(=O)(=O)N2CCCC2)c(C)c1C`, the inhibition is -147% (inactive).

As to `COc1cc(OC)cc(C(=O)NCCSCc2ccco2)c1`, the inhibition is -1.5% (inactive).

Regarding `COCCN(C(=O)c1ccco1)c1nnc(-c2ccc(OC)cc2)s1`, the inhibition is 9% (inactive). `O=C(NC1CCCCC1)c1cc([N+](=O)[O-])ccc1N1CCOCC1`: the inhibition was 1.4% (inactive).

In the case of `COC(CNC(=O)Cn1ncc2ccsc2c1=O)OC`, the inhibition was -15.8% (inactive). For `CCOc1ccc(C(=O)NC(C(=O)NCc2ccccn2)C(C)C)cc1` (configuration not stated), the inhibition is 6.7% (inactive). Next, `CC(=O)C1C(c2cccc(Oc3ccccc3)c2)NC(=O)NC1(O)C(F)(F)F` (configuration not stated): 0.7% (inactive); `C/C(=N\O)C1(C)N(O)C(C)(C)C(c2ccc(Br)cc2)=[N+]1[O-]` (configuration not stated): -4.6% (inactive). Next, `Fc1ccccc1COc1ccccc1CNCc1ccncc1`: 65.9% (active). Take `CN1CCN(S(=O)(=O)c2ccc(N3CCN(S(=O)(=O)c4cccs4)CC3)nc2)CC1`: the inhibition is 49.3% (inactive). Next, `c1ccc2c(C[n+]3csc4ccccc43)cccc2c1`: 76.7% (active); `O=C(O)C1CCCN1S(=O)(=O)c1ccc2c(c1)CCC2` (configuration not stated): -48.8% (inactive); `CCOC(=O)c1cc2c(n(-c3ccc(C)cc3)c1=O)CCCC2=O`: 12% (inactive). As to `Cc1ccccc1C(=O)Nc1cccc(-c2nnc(SCC(=O)O)n2C)c1`, the inhibition was -11.4% (inactive). To `Cc1ccc(S(=O)(=O)N2C3C=CC(C3)C2C(=O)O)cc1` (configuration not stated) belongs -4.8% (inactive).

As for `COc1ccc(N(CC(=O)NC2CCCCCCC2)S(=O)(=O)c2c(C)nn(C)c2C)cc1`, the inhibition was 40.5% (inactive). Next, `O=C1CCCCC(=O)c2ccccc2N1`: 14.5% (inactive). Next, `O=C(Nc1nn(Cc2ccccc2F)cc1Br)c1cccs1`: 8% (inactive). Consider `Cc1cccn2c(=O)c3cc(C(=O)N4COCC4(C)C)n(C)c3nc12`, for which the inhibition is -0.4% (inactive). To `O=C(NCc1ccccc1)[C@@H]1CSC2c3ccccc3C(=O)N21` (some centres not stated) belongs 67.1% (active). To `CCOC(=O)N1CCN(C(=O)COc2ccc(Cl)cc2C)CC1` belongs -15.4% (inactive); to `COc1ccc(N2C(=O)C3CCCN3C2c2cccs2)cc1` (configuration not stated), 31.3% (inactive); to `CCC(C)(C)n1nnnc1C(c1cccs1)N1CCN(Cc2ccccc2)CC1` (configuration not stated), 43.4% (inactive). To `COc1ccccc1NC(=O)CSc1nnc(Cc2cccn2C)n1-c1ccc(F)cc1` belongs 62.7% (active); to `COc1ccc(C(=O)Nc2ccc(CN3CCOCC3)cc2)cc1`, 22.1% (inactive); to `CC1(C)C(=O)C2(CCCCC2)C(=O)OC1c1cccs1` (configuration not stated), -9.3% (inactive).

`O=C(O)C1CC=CCC1C(=O)Nc1ccccc1C(=O)N1CCN(c2ccccc2)CC1` (configuration not stated): the inhibition is 6% (inactive). For the compound `Cc1ccc(C(=O)Nc2c(C#N)c(C)c(C)n2Cc2ccccc2)cc1`, the inhibition was 22.4% (inactive).

For the compound `CNC(=O)/C(=C\C=C\c1ccccc1)NC(=O)c1ccc([N+](=O)[O-])cc1`, the inhibition is 22.2% (inactive). To `CSc1cccc(NC(=O)C2CCCN2S(=O)(=O)c2ccc3c(c2)CCC(=O)N3)c1` (configuration not stated) belongs 81.6% (active); to `COc1ccc(OC)c(CNC(=O)C2CCCN(c3nc4ccccc4o3)C2)c1` (configuration not stated), 44.8% (inactive); to `Cc1ccc(N2C(=O)C3C(c4ccccc4)(C2=O)C3(c2ccccc2)c2ccccc2)cc1` (configuration not stated), 28.1% (inactive). To `CCCN(CCC)C(=O)C1c2ccccc2Oc2ccccc21` belongs 53.1% (active); to `O=S(=O)(c1ccc(OCC(O)CN2CCN(c3ccccc3Cl)CC2)cc1)N1CCOCC1` (configuration not stated), 28.3% (inactive). Turning to `CN(Cc1nc2ccccc2c(=O)[nH]1)Cc1cc(=O)oc2ccc3ccccc3c12`, the inhibition was 34.3% (inactive). Next, `COc1ccc(-c2cc(C(F)(F)F)nc(NCc3cccnc3)n2)cc1`: 55.3% (active). Next, `Cn1c(=O)c2c(SCC(=O)N3CCOCC3)nc(C3CC3)nc2n(C)c1=O`: 8.1% (inactive).

A word on the inhibition: it is the drop in the measured response relative to a control, in per cent.
